Shown are actives, neighbours in structure and some others; about 10% of the full set was active somewhere.
NPR1 antag – blocks ANP-stimulated signaling of human Npr1 receptor; P16066; 1.6% of 76,000 active; Potency, µM (titrated, usually from 46.3 µM), for inactives: top-dose activity change, negative = inhibition, actives largely listed as inhibitors; HEK293 hNpr1 GloSensor cGMP, ANP-stimulated luminescence; AID 1347048; calls by dose curve; further: on the % scale 0 is the no-effect control and ±100 the full control effect; nearly all actives have a fitted effect of over 60% in size
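HEK293 cells stably expressing human Npr1 and cGMP GloSensor pGS-40F, loaded 2 h with 2% GloSensor reagent, given compound 30 min at room temperature. Luminescence read before and 20 min after 0.1 nM hNppA.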
3T3 cytotox – kills NIH 3T3 cells. NIH 3T3 viability, CellTiter-Glo ATP luminescence, 48-72 h. Potency, µM (doses to about 96.7 µM), for the others: at the top dose activity change, negative = cytotoxicity, hits mostly inhibitors. 4.3% of 94,000 active. AID 1345082; further: on the % scale 0 is the no-effect control and ±100 the full control effect; nearly all actives have a fitted effect of over 55% in size
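First NIH 3T3 cells are plated at 400 cells/well; next compound is pinned in; then plates incubate 48 or 72 hr at 37 °C; finally CellTiter-Glo is added and luminescence read after 10 min.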
GPT2 inhibitor – blocks human glutamate pyruvate transaminase 2 | Q8TD30 | Recombinant GPT2, coupled pyruvate oxidase/HRP Amplex Red fluorescence | Potency, µM (doses to about 57.7 µM), inactives show at the top dose activity change, negative = inhibition, actives largely listed as inhibitors | 0.25% of 100,000 active; further: on the % scale 0 is the no-effect control and ±100 the full control effect; nearly all actives have a fitted effect of over 60% in size
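Inhibition is scored from Amplex Red fluorescence generated when pyruvate oxidase and HRP act on pyruvate released by GPT2. Reactions contain 10ng/uL enzyme, 250uM a-KG and 2mM L-alanine and run 30 min at room temperature.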
FLuc inh – blocks purified firefly luciferase enzyme activity | P08659 | purified P. pyralis luciferase, luminescence, biochemical | Potency, µM (top dose mostly 115 µM), hits mostly inhibitors | 2.5% of 76,000 active | AID 1347043; further: on the % scale 0 is the no-effect control and ±100 the full control effect; nearly all actives have a fitted effect of over 65% in size
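Biochemical qHTS: compound (6-point titration) added to 10uM D-luciferin plus 10uM ATP in Tris acetate pH 7.5 buffer with Mg, Tween-20 and BSA, then purified enzyme at 10nM; light output imaged.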
HEK cytotox – cytotoxic compounds in HEK 293 cells. HEK 293 viability, ATP luminescence (CellTiter-Glo), 48-72 h. Potency, µM (series often up to 115 µM), without a hit: top-dose activity change, negative = cytotoxicity, actives largely listed as inhibitors. 6.6% of 94,000 active; further: on the % scale 0 is the no-effect control and ±100 the full control effect; nearly all actives have a fitted effect of over 60% in size
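HEK 293 cells seeded at 250 cells/well were exposed to compound for 48 or 72 hr at 37 degree Celsius. Viability taken as ATP content by CellTiter-Glo luminescence.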
Npr1 antag conf – confirmation of human Npr1 natriuretic peptide receptor antagonists. shares compounds with NPR1 antag. HEK293 hNpr1 cGMP GloSensor luminescence, ANP-stimulated. Potency, µM (doses to about 57.6 µM), without a hit: top-dose activity change, negative = inhibition, actives largely listed as inhibitors. 76% of 1,400 active; calls by dose curve; further: nearly all actives have a fitted effect of over 70% in size
NPR2 antag – antagonizes human Npr2, subtype selectivity check | shares compounds with NPR1 antag | HEK293 hNpr2 GloSensor cGMP luminescence, CNP-stimulated | Potency, µM (titrated, usually from 57.6 µM), without a hit: top-dose activity change, negative = inhibition, actives largely listed as inhibitors | 67% of 1,400 active | AID 1347046; calls by dose curve; further: nearly all actives have a fitted effect of over 70% in size
Target sequence (P20594 whole entry, looked up): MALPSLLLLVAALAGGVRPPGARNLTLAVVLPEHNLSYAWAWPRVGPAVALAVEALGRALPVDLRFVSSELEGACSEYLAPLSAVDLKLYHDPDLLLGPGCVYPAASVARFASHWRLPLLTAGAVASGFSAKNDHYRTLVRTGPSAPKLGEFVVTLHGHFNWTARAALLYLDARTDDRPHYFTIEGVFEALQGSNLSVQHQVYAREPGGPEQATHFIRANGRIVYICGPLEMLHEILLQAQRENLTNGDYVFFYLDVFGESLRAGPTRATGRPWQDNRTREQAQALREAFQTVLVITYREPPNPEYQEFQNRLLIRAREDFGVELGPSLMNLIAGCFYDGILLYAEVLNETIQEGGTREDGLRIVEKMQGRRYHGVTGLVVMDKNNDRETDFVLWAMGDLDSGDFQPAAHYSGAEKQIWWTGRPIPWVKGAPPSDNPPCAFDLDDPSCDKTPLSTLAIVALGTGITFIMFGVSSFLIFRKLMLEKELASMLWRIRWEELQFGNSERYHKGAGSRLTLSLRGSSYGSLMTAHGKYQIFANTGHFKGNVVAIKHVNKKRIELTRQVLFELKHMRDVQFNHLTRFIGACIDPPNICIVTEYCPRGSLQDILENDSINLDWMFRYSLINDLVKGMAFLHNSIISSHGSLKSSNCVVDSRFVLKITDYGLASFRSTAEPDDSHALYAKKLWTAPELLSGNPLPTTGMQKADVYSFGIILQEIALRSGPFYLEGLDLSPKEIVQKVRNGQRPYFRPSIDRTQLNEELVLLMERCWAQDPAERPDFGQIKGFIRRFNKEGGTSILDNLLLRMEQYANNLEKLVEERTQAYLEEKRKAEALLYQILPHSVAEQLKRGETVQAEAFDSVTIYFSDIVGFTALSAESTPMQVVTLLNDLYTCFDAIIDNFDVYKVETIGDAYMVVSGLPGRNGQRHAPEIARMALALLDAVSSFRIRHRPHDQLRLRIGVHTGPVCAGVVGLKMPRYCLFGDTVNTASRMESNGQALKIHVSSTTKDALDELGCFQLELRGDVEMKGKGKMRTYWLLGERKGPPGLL
FLuc inh counter – inhibits firefly luciferase, false Npr1 antagonist flag; AID 1347047; 0.7% of 1,400 active; Potency, µM (top dose mostly 57.6 µM), for inactives: at the highest dose activity change, negative = inhibition, most hits filed as inhibitors; shares compounds with NPR1 antag; purified FLuc enzyme, luminescence, Km substrate; further: 0% is about no effect
GloSensor cGMP – counter-screen for Npr1 antagonists: GloSensor control cell line. 69% of 1,400 active. AID 1347051. HEK293 GloSensor cGMP, SNP-stimulated, luminescence. shares compounds with NPR1 antag. Potency, µM (titrated, usually from 57.6 µM), for inactives: at the highest dose activity change, negative = inhibition, usual class: inhibitors; calls by dose curve; further: on the % scale 0 is the no-effect control and ±100 the full control effect; nearly all actives have a fitted effect of over 70% in size
Starred values were filed as active, the others as inactive; i = inactive; ? = inconclusive; . = no result shown; [ ] = dose if it differs, or a comment. Unless noted, the call rests on the fitted dose curve; in most records, active means well fitted curve in the direction sought with a large enough effect; inconclusive means small, poorly fitted or top-dose-only effect, or another doubt; inactive means no such curve, though single readings can be large; an effect the other way counts as inactive or inconclusive. Potency means the concentration at half of the fitted maximal effect.

SMILES	NPR1 antag	3T3 cytotox	GPT2 inhibitor	FLuc inh	HEK cytotox	Npr1 antag conf	NPR2 antag	FLuc inh counter	GloSensor cGMP
Cc1ccc(F)c(C(CC(=O)NCc2ccco2)c2c[nH]c3ccc([N+](=O)[O-])cc23)c1 (stereo not given)	-29%	32µM*	4%	i	40µM*	?	?	3%	?
Cc1nn(C)c2nc(N3CCC(C#N)(c4ccccc4)CC3)sc12	16µM*	?	1%[11.5 µM]	i	28µM*	22µM*	24µM*	0%	22µM*
COC1CCN(C(=O)C(C)(C)Oc2nn(CCOc3ccccc3)c3ccccc23)CC1	?	?	i	i	89µM*	?	25µM*	-4%[86.2 µM]	-1%[86.2 µM]
CCCNC(=O)c1cccc2c1CCN2S(=O)(=O)c1ccccc1F	-25%	-19%	-13%	i	?	.	.	.	.
O=C(c1cc(Cl)ccc1F)N1CCN(C(=O)c2nnn3c2COC(c2ccccc2)C3)CC1 (stereo not given)	?	-27%	3%	i	?	24µM*	?	0%	?
FC(F)(F)c1ccc(N2C3CCC2CN(Cc2cccs2)C3)cc1	.	?	5%	.	?	24µM*	21µM*	1%	17µM*
COc1cccc(-c2noc(CC3CCN(C(=O)c4cc(Cl)ccc4F)CC3)n2)c1	8.9µM*	?	3%	i	?	12µM*	19µM*	0%	14µM*
C[S+](=O)([O-])N1CCN(c2nccc(Nc3ccccc3F)n2)CC1	.	-27%	i	.	-10%	.	.	.	.
CC(C)NC(=O)N1CC(C(=O)NCc2ccc3c(c2)OCO3)CC(c2ccccc2)C1 (stereo not given)	2%	-19%	i	i	-1%	.	.	.	.
COc1cccc(CC(=O)N2CCC(n3cc(-c4nc(-c5ccccc5)no4)nn3)CC2)c1	10µM*	?	5%	i	32µM*	11µM*	11µM*	-23%	12µM*
COc1cc(C2Oc3c(OC)cc(/C=C/C(=O)OC[C@H]4O[C@@H](OC(C)(C)C(=O)O)[C@H](O)[C@@H](O)[C@@H]4O)cc3C2CO)ccc1O (stereo not given in full)	.	.	i	.	.	.	.	.	.
Cc1ccc(C(=O)N2CCN(C(=O)c3nnn4c3COC(c3ccc(Cl)cc3)C4)CC2)c(C)c1 (stereo not given)	?	?	1%	i	?	22µM*	24µM*	2%	22µM*
O=C(Nc1ccc(F)cc1)C1CCc2nc(N3CCN(C(=O)C4CCC4)CC3)sc2C1 (stereo not given)	3.5µM*	?	3%	i	10µM*	7.7µM*	11µM*	-20%	9.7µM*
Cc1nn2c(c1-c1ccnn1C(C)C)N(Cc1ccc(C(=O)O)s1)CCC2	16µM*	13µM*	-15%[88.5 µM]	i	?	11µM*	11µM*	0%[86.2 µM]	14µM*
CC(C)(C)CC(=O)N[C@H]1C[C@@H](Cc2cc(COc3ccccc3)on2)C1(C)C	14µM*	?	3%[88.5 µM]	i	?	13µM*	16µM*	2%[86.2 µM]	14µM*
CN(Cc1ccccc1)C(=O)c1ccc2c(c1)NC(C)(COc1cccnc1)CO2 (stereo not given)	32µM*	-29%[138 µM]	-3%[88.5 µM]	i	?	31µM*	31µM*	3%[86.2 µM]	22µM*
CC(C)Oc1ccc(CN2CCC(C)(c3noc(C4CCOCC4)n3)CC2)cc1	1%	0%	i	i	-14%	.	.	.	.
CC(Oc1ccccc1)C(=O)N1CCC2(CC1)NC(=O)N(c1ccccc1Cl)N2 (stereo not given)	5%	?	?	i	?	.	.	.	.
Cn1c(CN2CCOC[C@H]2c2ncc(-c3ccc(Cl)cc3)[nH]2)nc2ccccc21	20µM*	?	-11%[88.5 µM]	i	79µM*	31µM*	28µM*	5%[86.2 µM]	?
CC(C)c1noc(CC2CCN(C(=O)c3ccc(F)cc3)CC2)n1	?	-34%	i	i	?	?	?	-1%	?
COc1nccc(N2CCC(CC(=O)N3CCCN(c4ncccn4)CC3)CC2)n1	22µM*	-31%	i	i	?	24µM*	?	3%	?
COc1ccccc1Nc1ccnc(N2CCCC(C(=O)N3CCOCC3)C2)n1 (stereo not given)	.	-42%	i	.	?	.	.	.	.
CC1CCN(CCNC(=O)c2cc3cn(C(C)C)cc3s2)CC1	-4%	0%	-13%	i	-4%	.	.	.	.
O=C(c1cccc(OC(F)(F)F)c1)N1CCN(c2cc(-c3cccs3)[nH]n2)CC1	-25%	?	?	i	?	.	.	.	.
O=C(CCC1CCN(C(=O)c2cc(C3CC3)[nH]n2)CC1)N1CCC(Cc2ccccc2)CC1	13µM*	?	-2%	i	?	24µM*	22µM*	-18%	19µM*
O=C(c1ccccc1)N1CCCN(c2cc(-c3ccc(Cl)cc3)[nH]n2)CC1	-18%	?	-16%	i	?	.	.	.	.
CC1=C(C(=O)OC(C)C)C(c2ccc(C)cc2)N2C(CC(=O)N3CCCCC3)=CSC2=N1 (stereo not given)	-17%	?	i	i	?	.	.	.	.
Cc1cc(=O)n(CC(=O)Nc2cccc(Cl)c2C)c(N2CCOCC2)n1	5%	i	i	i	-12%	.	.	.	.
CCCN(C)c1nccnc1OC1CCN(C(=O)c2c(F)cccc2F)C1 (stereo not given)	-4%	?	i	?	?	.	.	.	.
